Experimental data taken from PubChem BioAssay (Tox21).
Results filed as inconclusive are left out. Where a call stands in place of a potency, no number is given. Calls of active or inactive are those of the source. Unless noted, calls follow the shape of the dose curve; as a rule, active = well fitted curve in the direction sought with a large enough effect in the repeat runs; inconclusive = weak or mixed curves; inactive = no such curve, though single readings can be large; an effect the other way counts as inactive or inconclusive.

What was measured:
[1] = qHTS assay to identify small molecule agonists of the peroxisome proliferator-activated receptor delta (PPARd) signaling pathway - cell viability counter screen (AID 743211); also: nearly all actives have a fitted effect of over 55% in size
Outline: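 Tox21 library compounds, delivered in DMSO, were incubated 17 h with PPARd-bla HEK293H cells; cytotoxicity was taken from CellTiter-Glo luminescence read 30 min after reagent addition.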

[2] = qHTS assay to identify small molecule antagonists of the peroxisome proliferator-activated receptor delta (PPARd) signaling pathway - cell viability counter screen (AID 743213); also: nearly all actives have a fitted effect of over 50% in size
Outline: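 HEK293H PPARd UAS-bla cells, 5 h pre-incubation, compound + L165041 300 nM final, 17 h 37 C; B/G FRET substrate 2 h RT; then CellTiter-Glo 30 min RT, luminescence.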

[3] = qHTS assay to identify small molecule agonists of the farnesoid-X-receptor (FXR) signaling pathway - cell viability counter screen (AID 743218); also: nearly all actives have a fitted effect of over 45% in size
Outline: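 Cells were seeded, left 5 h at 37 C and 5% CO2, then dosed with compound in DMSO for 16 h. After the beta-lactamase FRET read, CellTiter-Glo was added and luminescence measured 30 min later.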

[4] = qHTS assay to identify small molecule antagonists of the farnesoid-X-receptor (FXR) signaling pathway - cell viability counter screen (AID 743221; active = well fitted cell-killing curve with a large enough effect in the repeat runs, not every such curve was filed as active; also: nearly all actives have a fitted effect of over 50% in size)
Outline: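 Cytotoxicity is taken from ATP luminescence (CellTiter-Glo, 30 min, room temperature) in FXR-bla HEK 293T cells previously incubated 16 h at 37 C with compound and chenodeoxycholic acid at 50 uM final.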

[5] = target: Vitamin D3 receptor (Homo sapiens) (UniProt P11473); assay: qHTS assay to identify small molecule agonists of the vitamin D receptor (VDR) signaling pathway (AID 743222; calls by dose curve)
Vitamin D3 receptor (Homo sapiens), sequence (P11473 whole entry, looked up): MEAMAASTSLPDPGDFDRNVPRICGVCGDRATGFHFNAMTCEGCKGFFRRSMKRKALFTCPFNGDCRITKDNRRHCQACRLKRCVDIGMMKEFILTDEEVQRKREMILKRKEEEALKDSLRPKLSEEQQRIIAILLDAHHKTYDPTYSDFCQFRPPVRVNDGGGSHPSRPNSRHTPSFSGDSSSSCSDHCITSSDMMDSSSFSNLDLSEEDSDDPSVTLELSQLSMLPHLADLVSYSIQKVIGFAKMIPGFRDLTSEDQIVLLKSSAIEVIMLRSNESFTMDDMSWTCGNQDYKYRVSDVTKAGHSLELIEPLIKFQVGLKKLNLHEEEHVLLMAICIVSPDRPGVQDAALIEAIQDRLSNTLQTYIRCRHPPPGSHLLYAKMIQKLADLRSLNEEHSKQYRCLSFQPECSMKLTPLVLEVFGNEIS
Outline: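 Cells carrying a VDR-driven beta-lactamase reporter are seeded at 2,000 per well and rested 4 h. Compounds in DMSO are added for 16 h at 37C, and FRET substrate fluorescence is measured after 2 h at room temperature.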

[6] = target: Vitamin D3 receptor (Homo sapiens) (UniProt P11473); assay: qHTS assay to identify small molecule antagonists of the vitamin D receptor (VDR) signaling pathway (AID 743223; active = well fitted inhibition curve with a large enough effect in the signal ratio in the repeat runs, not every such curve was filed as active; the % refers to the signal ratio)
Outline: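 Quantitative HTS in VDR-bla reporter cells stimulated with 1alpha,25-dihydroxyvitamin D3, 3 nM final. Compound exposure 16 h, 37C, 5% CO2. Read-out: beta-lactamase FRET substrate fluorescence, 2 h RT.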

[7] = qHTS assay to identify small molecule agonists of the vitamin D receptor (VDR) signaling pathway - cell viability counter screen (AID 743224); also: series mostly up to about 63 µM; nearly all actives have a fitted effect of over 50% in size
Outline: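 Cells: VDR-bla, 2,000/well, settled 4 h. Treatment: compounds in DMSO, 16 h, 37C/5% CO2. Readout: CellTiter-Glo luminescence after 30 min RT.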

[8] = qHTS assay to identify small molecule antagonists of the vitamin D receptor (VDR) signaling pathway - cell viability counter screen (AID 743225); also: nearly all actives have a fitted effect of over 50% in size
Outline: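 Same-well multiplex: following 16 h treatment of HEK 293T cells carrying a UAS-driven beta-lactamase reporter with compound and agonist (3 nM final), and a 2 h FRET substrate step, CellTiter-Glo was added and luminescence read after 30 min.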

[9] = qHTS assay to identify small molecule agonists of the NFkB signaling pathway - cell viability counter screen (AID 1159515; calls by dose curve; also: series mostly up to about 61 µM; nearly all actives have a fitted effect of over 55% in size)
Outline: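 Cells are seeded (2,000 NFkB-bla ME-180 per well), rested overnight, and dosed with DMSO-dissolved compounds for 5 hr at 37 C. Viability is then read by CellTiter-Glo luminescence after 30 min at room temperature.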

[10] = qHTS assay to identify small molecule agonists of the endoplasmic reticulum stress response signaling pathway (AID 1159516; active = well fitted activation curve with a large enough effect in the signal ratio in the repeat runs, not every such curve was filed as active; the % refers to the signal ratio)
Outline: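 Cells are seeded at 1,500 per well and incubated overnight. Compounds in DMSO are added for 5 hr at 37 C, then beta-lactamase FRET substrate for 2 hr at room temperature, and fluorescence at 460 and 530 nm is measured.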

[11] = qHTS assay to identify small molecule agonists of the endoplasmic reticulum stress response signaling pathway - cell viability counter screen (AID 1159517; calls by dose curve)
Outline: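 Steps: seed 1,500 ESRE-bla HeLa cells per well; incubate overnight at 37 C, 5% CO2; add compounds in DMSO for 5 hr; run FRET substrate 2 hr RT; add CellTiter-Glo, wait 30 min, read luminescence.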

[12] = qHTS assay to identify small molecule antagonists of the retinoid-related orphan receptor gamma (ROR-gamma) signaling pathway - cell viability counter screen (AID 1159520); also: nearly all actives have a fitted effect of over 50% in size
Outline: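 Tet-on ROR gamma CHO cells were given compounds for 2 hr, then doxycycline hyclate at 1 uM final, and incubated 16 hr at 37 C. Viability was measured as ATP content by CellTiter-Glo luminescence.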

[13] = target: Nuclear receptor ROR-gamma (Homo sapiens) (UniProt P51449); assay: qHTS assay to identify small molecule antagonists of the retinoid-related orphan receptor gamma (ROR-gamma) signaling pathway (AID 1159521)
Outline: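 Inducible-expression reporter assay: doxycycline (1 uM final) switched on RORγ in CHO cells bearing a ROR response element-luciferase construct, with test compounds present from 2 h beforehand. Decreased luminescence after 16 h defined antagonist activity.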

[14] = qHTS assay to identify small molecule agonists of the AP-1 signaling pathway - cell viability counter screen (AID 1159525; calls by dose curve; also: nearly all actives have a fitted effect of over 55% in size)
Outline: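 Same-well cytotoxicity counter screen of the Tox21 10K library in ME-180 cells. The readout is ATP-dependent luminescence after 5 h compound treatment. Data are normalised to DMSO and tetra n-octyl ammonium bromide controls.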

[15] = qHTS assay to identify small molecule agonists of the AP-1 signaling pathway (AID 1159526; calls by dose curve)
[16] = target: Retinoic acid receptor RXR-alpha (Homo sapiens) (UniProt P19793); assay: qHTS assay to identify small molecule agonists of the RXR signaling pathway (AID 1159527; calls by dose curve; also: nearly all actives have a fitted effect of over 35% in size; also: potency is read from the fitted curve at half-maximal effect)
Retinoic acid receptor RXR-alpha (Homo sapiens), sequence (P19793 whole entry, looked up): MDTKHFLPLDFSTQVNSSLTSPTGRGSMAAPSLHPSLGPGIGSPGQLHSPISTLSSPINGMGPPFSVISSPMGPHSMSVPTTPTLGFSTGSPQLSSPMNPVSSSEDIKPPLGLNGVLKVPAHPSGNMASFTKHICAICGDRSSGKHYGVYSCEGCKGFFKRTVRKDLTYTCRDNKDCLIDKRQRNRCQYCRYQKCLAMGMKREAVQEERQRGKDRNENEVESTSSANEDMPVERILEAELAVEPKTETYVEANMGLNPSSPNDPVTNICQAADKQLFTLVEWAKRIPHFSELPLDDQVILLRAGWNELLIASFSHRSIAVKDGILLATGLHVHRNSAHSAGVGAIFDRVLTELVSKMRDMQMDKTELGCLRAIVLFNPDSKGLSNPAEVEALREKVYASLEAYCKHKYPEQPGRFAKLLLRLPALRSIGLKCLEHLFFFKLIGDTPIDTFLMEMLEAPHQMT
Outline: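 Compounds in DMSO were added to RXR-alpha-UAS-bla HEK 293T cells kept in 2% charcoal-stripped serum, and incubated 16 hr at 37 C with 5% CO2. Reporter signal came from a 2 hr B/G FRET substrate step.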

[17] = qHTS assay to identify small molecule agonists of the RXR signaling pathway - cell viability counter screen (AID 1159529)
Outline: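 Counter screen: CellTiter-Glo luminescence. Cells: RXR-alpha-UAS-bla HEK 293T. Medium: 2% charcoal-stripped FBS. Treatment: 16 h, 37 C. Reagent incubation: 30 min, RT.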

[18] = target: Bile acid receptor (Homo sapiens) (UniProt Q96RI1); assay: qHTS assay to identify small molecule antagonists of the farnesoid-X-receptor (FXR) signaling pathway (AID 743217; active = well fitted inhibition curve with a large enough effect in the signal ratio in the repeat runs, not every such curve was filed as active; the % refers to the signal ratio)
Bile acid receptor (Homo sapiens), sequence (Q96RI1 whole entry, looked up): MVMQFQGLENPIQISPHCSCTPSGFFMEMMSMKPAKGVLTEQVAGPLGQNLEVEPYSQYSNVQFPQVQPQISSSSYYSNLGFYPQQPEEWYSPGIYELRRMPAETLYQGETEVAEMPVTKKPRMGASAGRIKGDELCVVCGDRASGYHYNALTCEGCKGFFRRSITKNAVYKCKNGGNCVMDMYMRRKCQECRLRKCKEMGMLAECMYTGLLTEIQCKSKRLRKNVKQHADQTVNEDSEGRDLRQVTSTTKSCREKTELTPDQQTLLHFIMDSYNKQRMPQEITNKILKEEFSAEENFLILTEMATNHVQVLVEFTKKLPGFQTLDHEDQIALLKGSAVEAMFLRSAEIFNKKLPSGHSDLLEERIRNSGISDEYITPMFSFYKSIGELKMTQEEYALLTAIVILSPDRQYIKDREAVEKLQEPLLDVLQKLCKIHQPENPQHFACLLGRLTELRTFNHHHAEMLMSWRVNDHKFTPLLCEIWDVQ
Outline: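 Cells carrying a UAS-driven beta-lactamase reporter (GeneBLAzer FXR-UAS-bla HEK 293T) were plated and rested 5 h at 37 °C. Compounds in DMSO were added alongside chenodeoxycholic acid agonist at 50 uM final and left 16 h at 37 °C before FRET substrate readout.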

[19] = target: Peroxisome proliferator-activated receptor delta (Homo sapiens) (UniProt Q03181); assay: qHTS assay to identify small molecule agonists of the peroxisome proliferator-activated receptor delta (PPARd) signaling pathway (AID 743212; calls by dose curve)
Peroxisome proliferator-activated receptor delta (Homo sapiens), sequence (Q03181 whole entry, looked up): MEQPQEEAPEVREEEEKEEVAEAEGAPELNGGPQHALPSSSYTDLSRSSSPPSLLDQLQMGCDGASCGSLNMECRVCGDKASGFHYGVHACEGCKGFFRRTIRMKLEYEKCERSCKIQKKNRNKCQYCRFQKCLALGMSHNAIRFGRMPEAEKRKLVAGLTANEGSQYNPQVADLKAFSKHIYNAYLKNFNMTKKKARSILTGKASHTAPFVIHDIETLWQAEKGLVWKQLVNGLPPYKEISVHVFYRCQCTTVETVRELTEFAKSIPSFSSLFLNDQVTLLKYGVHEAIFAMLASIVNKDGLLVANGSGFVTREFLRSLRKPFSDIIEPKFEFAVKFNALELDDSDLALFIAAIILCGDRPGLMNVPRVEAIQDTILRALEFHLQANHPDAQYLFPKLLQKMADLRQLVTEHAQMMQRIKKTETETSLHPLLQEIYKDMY
Outline: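 Read-out: beta-lactamase FRET fluorescence after 2 h room-temperature incubation with LiveBLAzer B/G substrate. Cells were HEK293H carrying a UAS-bla reporter for PPARd, treated at 37 C with DMSO-dissolved compounds.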

[20] = target: Peroxisome proliferator-activated receptor delta (Homo sapiens) (UniProt Q03181); assay: qHTS assay to identify small molecule antagonists of the peroxisome proliferator-activated receptor delta (PPARd) signaling pathway (AID 743215; active = well fitted inhibition curve with a large enough effect in the signal ratio in the repeat runs, not every such curve was filed as active; the % refers to the signal ratio;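 also: cells stimulated with agonist L165041 at 300 nM final during compound exposure; series mostly up to about 62 µM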)
Outline: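 Cells: HEK293H with a UAS-driven beta-lactamase reporter responsive to PPARd. Compounds were co-added with L165041 (300 nM, final) and incubated 17 h at 37 C before a 2 h room-temperature FRET substrate step and fluorescence reading.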

Compound	Potency [1]	Potency [2]	Potency [3]	Potency [4]	outcome [5]	Potency [6]	Potency [7]	Potency [8]	Potency [9]	Potency [10]	Potency [11]	Potency [12]	Potency [13]	Potency [14]	outcome [15]	Potency [16]	Potency [17]	Potency [18]	Potency [19]	Potency [20]
CC1(C)[C@@H](O[C@H]2O[C@H](C(=O)O)[C@@H](O)[C@H](O)[C@H]2O[C@@H]2O[C@H](C(=O)O)[C@@H](O)[C@H](O)[C@H]2O)CC[C@]2(C)[C@H]3C(=O)C=C4[C@@H]5C[C@@](C)(C(=O)O)CC[C@]5(C)CC[C@@]4(C)[C@]3(C)CC[C@@H]12	inactive	inactive	inactive	inactive	inactive	inactive	inactive	inactive	inactive	inactive	inactive	inactive	inactive	inactive	inactive	inactive	inactive	–	–	–
CCCN(CCC)C(=O)SCC	inactive	inactive	inactive	inactive	inactive	inactive	inactive	inactive	inactive	inactive	inactive	inactive	inactive	inactive	inactive	12.3 µM (active)	inactive	–	–	–
C[n+]1ccn(CCO)c1	inactive	inactive	inactive	inactive	inactive	inactive	inactive	inactive	inactive	inactive	inactive	inactive	inactive	inactive	inactive	inactive	inactive	–	–	–
COc1ccccc1[N+](=O)[O-]	inactive	inactive	inactive	inactive	inactive	inactive	inactive	inactive	inactive	inactive	inactive	inactive	inactive	inactive	inactive	inactive	inactive	inactive	–	–
COc1ccc(N)c(OC)c1	inactive	inactive	inactive	inactive	inactive	inactive	inactive	inactive	inactive	inactive	inactive	inactive	inactive	inactive	inactive	inactive	inactive	–	inactive	–
O=C1O[C@H]([C@H](O)CO)C(O)=C1O	inactive	inactive	inactive	inactive	–	–	inactive	inactive	inactive	inactive	inactive	inactive	inactive	inactive	inactive	inactive	inactive	–	–	–
C[Si](C)(C)N[Si](C)(C)C	inactive	inactive	inactive	inactive	inactive	–	inactive	inactive	inactive	inactive	inactive	inactive	inactive	inactive	inactive	inactive	inactive	–	–	–
NCCNCCNCCN	inactive	inactive	inactive	inactive	inactive	inactive	inactive	inactive	inactive	inactive	inactive	inactive	inactive	inactive	inactive	inactive	inactive	inactive	–	–
OCCOCCOCCOCCOCCO	inactive	inactive	inactive	inactive	inactive	inactive	inactive	inactive	inactive	inactive	inactive	inactive	inactive	inactive	inactive	inactive	inactive	–	–	–
COc1c2ccoc2cc2oc(=O)ccc12	inactive	inactive	inactive	inactive	inactive	inactive	inactive	inactive	inactive	inactive	inactive	inactive	inactive	inactive	inactive	inactive	inactive	–	–	–
CC[N+](CC)(CC(=O)Nc1c(C)cccc1C)Cc1ccccc1	inactive	inactive	inactive	inactive	–	–	inactive	inactive	inactive	inactive	inactive	inactive	inactive	inactive	inactive	inactive	inactive	–	–	–
Cc1cc(CC(=O)O)n(C)c1C(=O)c1ccc(Cl)cc1	inactive	inactive	inactive	inactive	inactive	inactive	inactive	inactive	inactive	inactive	inactive	inactive	inactive	–	inactive	inactive	inactive	inactive	inactive	inactive
O=C(O)Cc1c[nH]c2ccccc12	inactive	inactive	inactive	inactive	inactive	inactive	inactive	inactive	inactive	inactive	inactive	inactive	inactive	inactive	inactive	inactive	inactive	inactive	–	–
CCCCC(=O)O	inactive	inactive	inactive	inactive	inactive	inactive	inactive	inactive	inactive	inactive	inactive	inactive	inactive	inactive	inactive	inactive	inactive	inactive	–	–
O=C1C(N(CO)C(=O)NCO)N(CO)C(=O)N1CO (stereo not drawn)	inactive	inactive	inactive	inactive	inactive	inactive	inactive	inactive	inactive	inactive	inactive	inactive	inactive	inactive	inactive	inactive	inactive	–	–	–
CC(=O)OCc1ccc2c(c1)OCO2	inactive	inactive	inactive	inactive	inactive	inactive	inactive	inactive	inactive	inactive	inactive	inactive	inactive	inactive	inactive	inactive	inactive	inactive	–	–
COc1ccc([C@@H]2CC(=O)c3c(O)cc(O[C@@H]4O[C@H](CO[C@@H]5O[C@@H](C)[C@H](O)[C@@H](O)[C@H]5O)[C@@H](O)[C@H](O)[C@H]4O)cc3O2)cc1OC	inactive	inactive	inactive	inactive	inactive	inactive	inactive	inactive	inactive	inactive	inactive	inactive	inactive	inactive	inactive	inactive	inactive	inactive	–	–
